The list is not random: actives were taken first. Their share in the collection is about 3.1%.
HIF activator = HIF pathway transcriptional activation | U2OS HRE-luciferase reporter, luminescence; normalized: DMSO 0%, desferrioxamine 100% | activation, % at 7.5 µM (by protocol) | 0.32% of 300,000 active | AID 1910;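 active = mean activation of at least 10% of the iron chelator positive control signal, with at least half of replicates also reaching 10%; inconclusive = mean and replicate majority disagree about reaching 10%; inactive = mean and most replicates under 10%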
HSF1 inhib = HSF1 inhibition. NIH3T3-HGL HSE-luciferase, MG132-induced, luminescence 8 h; active compounds read low. activity change, negative = inhibition, % at 7.5 µM (by protocol). 0.77% of 300,000 active;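 active = more than half of replicate wells show activity change below -50%, luminescence cut by over half; inconclusive = some wells, but at most half, below -50%; inactive = no replicate well below -50%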;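 also: luciferase reports HSF-1 transcriptional activity via heat shock element; 0% = median of DMSO wells and -100% = zero luminescence signal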
ARNT-TACC3 inh = disrupts binding between human ARNT and TACC3. Q9Y6A5. AlphaScreen His-ARNT PAS-B/GST-TACC3 binding, luminescence; TACC3 fragment carries E629A point mutation. inhibition, % at 9.99 µM. 0.66% of 390,000 active;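 active = mean inhibition of replicates at least 50% and at least half of replicates each reaching 50%; inconclusive = half or more replicates reach 50% but mean below 50%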;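 also: 0% = complete ARNT plus TACC3 wells and 100% = ARNT alone without TACC3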
HSF1 activator = increases HSF-1 driven luciferase reporter signal. NIH3T3-HGL HSF-1 luciferase reporter, MG132, 8 h; 100% = twice DMSO control signal. activation, % at 9 µM. 1.7% of 300,000 active;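 active = mean replicate activation of at least 50% with a set share of replicates each reaching 50%; inconclusive = only one of those two conditions met; inactive = mean below 50% and too few replicates reaching it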;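 also: 0% = median of the neutral control wells and 100% = twice that signal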
HSP90 refold inh = inhibitors of HSP90 luciferase refolding in rabbit reticulocyte lysate; AID 1789; luciferase refolding luminescence, 3 h; 0.91% of 290,000 active; inhibition, % at 5.6 µM;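 active = inhibition above the screen-wide mean plus 3 SD, computed separately per campaign, cut at about 16% in these data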;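 also: 0% = DMSO wells and 100% = 60 µM geldanamycin wells; inhibitors lower the luminescence because luciferase stays unfolded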
* = called active by the depositor; u = inconclusive; x = no result given.

SMILES	HIF activator	HSF1 inhib	ARNT-TACC3 inh	HSF1 activator	HSP90 refold inh
O=C(N[C@@H]1CC[C@H](CCn2cc(C3(O)CCCC3)nn2)O[C@@H]1CO)c1ccccc1F	x	x	-15.9	x	x
COc1ccc(NC(=S)NNC(=O)COc2ccc(Cl)cc2Cl)cc1	-0.2	1.3	-2.7	19.1	1.5
O=C1/C(=C\c2ccccc2)CCc2c1[nH]c1ccccc21	2.3	59.0	-0.5	108.7*	-4.4
Cc1occc1C(=O)Nc1ccc(OCc2ccccc2)cc1	3.3	38.7	-4.0	56.1*	1.6
OC[C@H]1[C@H](c2ccc(-c3ccccc3F)cc2)[C@H]2CN(Cc3ccncc3)CCCCN21	x	x	5.8	x	x
CN1CCN(C(=O)c2ccc3c(Cl)c4c(nc3c2)CCCC4)CC1	0.5	108.2	5.8	136.1*	0.3
CCn1c(=O)cc(SCC(=O)N2CCN(c3ccccc3F)CC2)c2ccccc21	0.4	16.5	2.9	54.2*	-2.0
C[C@@H]1CCCCO[C@@H](CN(C)Cc2ccc3c(c2)OCO3)[C@H](C)CN([C@H](C)CO)C(=O)c2cc(NS(=O)(=O)c3ccc(Cl)cc3)ccc2O1	x	x	9.4	x	x
COCCNC(=O)C[C@@H]1CC[C@@H]2[C@@H](COc3ccc(NC(C)=O)cc3C(=O)N2C)O1	x	x	-3.4	x	x
CCC(=O)Nc1cccc(NC(=S)NC(=O)c2ccc(Cl)cc2)c1	2.0	17.3	0.8	64.5*	-3.3
CCOC(=O)C1CCN(c2c(NCc3ccc(C(=O)NC4CCCC4)cc3)c(=O)c2=O)CC1	-0.2	6.5	-3.1	10.3	0.9
Cc1ccc(NC(=O)CN2C(=O)S/C(=C/c3ccc(-c4cccc(C(=O)O)c4)o3)C2=O)cc1	x	x	-2.4	x	0.4
CC(C)NC(=O)Nc1ccc2c(c1)C(=O)N([C@@H](C)CO)C[C@@H](C)[C@H](CN(C)C(=O)CCC(F)(F)F)OCCCC[C@H](C)O2	x	x	-8.0	x	x
Oc1c(CN2CCCCC2)ccc2cccnc12	x	x	88.6*	x	x
CCOC(=O)c1c(C)[nH]c(C)c1S(=O)(=O)N1c2ccccc2CC1C (stereo not given)	31.5*	5.6	x	37.6	6.6
C[C@H](CO)N1C[C@H](C)[C@@H](CN(C)CC2CCCCC2)Oc2ccc(NC(=O)Nc3cccc4ccccc34)cc2CC1=O	x	x	47.3*	x	x
O=C(Nc1ccc(NC(=O)c2cccs2)c(Cl)c1)c1cccs1	3.2	30.0	-4.1	69.3*	-0.3
C[C@@H]1CN([C@@H](C)CO)S(=O)(=O)c2ccc(-c3cncnc3)cc2O[C@@H]1CN(C)C(=O)c1ccc2c(c1)OCO2	x	x	-10.1	x	x
CC(C)NC(=O)Nc1ccc2c(c1)C(=O)N([C@H](C)CO)C[C@@H](C)[C@H](CN(C)C(=O)Nc1ccc(F)cc1)OCCCC[C@@H](C)O2	x	x	-2.1	x	x
Cc1ccc(N=CC2=C(O)CC(c3ccccc3Cl)CC2=O)cc1 (stereo not given)	0.4	4.5	x	0.3	1.8
Cc1ccc(NS(=O)(=O)c2cc(NC(=O)c3ccc4c(c3)NC(=O)CS4)ccc2C)c(C)c1	-0.3	-3.0	-1.6	-13.3	16.7*
COc1ccc(S(=O)(=O)N(C)C[C@H]2Oc3ccc(NC(=O)CCN4CCOCC4)cc3CC(=O)N([C@@H](C)CO)C[C@@H]2C)cc1	x	x	-2.5	x	x
C=CC[n+]1c(-c2ccc(OC)cc2)csc1NNC(=O)Nc1ccccc1	1.9	25.6	11.2	53.7*	3.4
CC(=O)Nc1ccc(NC(=O)CSc2nnc(-c3ccco3)o2)cc1	-0.1	3.0	-17.0	31.3	5.9
C[C@@H]1CN([C@H](C)CO)C(=O)c2cc(NS(=O)(=O)c3cn(C)cn3)ccc2O[C@H]1CN(C)Cc1ccc(Cl)c(Cl)c1	x	x	-6.2	x	x
SMILES	HIF activator	HSF1 inhib	ARNT-TACC3 inh	HSF1 activator	HSP90 refold inh
O=[N+]([O-])c1cc(CN2CCN(c3cccc(C(F)(F)F)c3)CC2)c2cccnc2c1O	-0.1	-21.9	x	-32.3	1.2
O=C1CC(c2ccccc2)CC(O)=C1C=Nc1ccccc1Cl (stereo not given)	0.0	11.7	-13.7	5.5	2.1
COc1cc([N+](=O)[O-])cc(/C=N/NC(=O)c2ccc(C)nc2)c1O	0.6	-16.9	65.3*	-12.9	-1.8
CN(C)C(=O)C[C@H]1C[C@H]2c3cc(NC(=O)NC4CCCCC4)ccc3O[C@H]2[C@@H](CO)O1	x	x	-7.5	x	x
CCCc1cc(=O)[nH]c(SCc2nc3ccccc3s2)n1	0.4	19.3	-3.2	61.6*	0.2
CO[C@@H]1CN(C)C(=O)c2ccc(NC(C)=O)cc2OC[C@@H](C)N(S(=O)(=O)c2cn(C)cn2)C[C@@H]1C	x	x	-2.4	x	x
CN1C(=O)c2cc(NS(=O)(=O)c3ccc(Cl)cc3)ccc2OC[C@@H]2O[C@H](CC(=O)N3CCc4ccccc4C3)CC[C@H]21	x	x	-11.3	x	x
CCCCC(=O)Nc1cccc(NC(=O)c2cccc(Br)c2)c1	-0.2	-62.3*	0.4	-69.6	-1.9
CCn1c(C(C#N)/C(=N\S(=O)(=O)c2cccs2)c2ccccc2)nc2ccccc21 (stereo not given)	-0.8	-66.1*	35.2	-72.2	-2.8
CCOc1ccc2nc(SCc3ccccc3C#N)sc2c1	3.6	68.4	-3.6	114.8*	-1.3
COc1ccc(NC(=O)CSc2nnc3ccc(-c4ccncc4)nn23)cc1OC	-0.3	-75.0*	37.8	-80.1	-4.7
CC(C)NS(=O)(=O)c1ccc(OCC(=O)N2CCCC2)c(Cl)c1	-0.2	-53.5*	-6.8	-62.4	-2.5
CC(=O)c1ccc(NC(=O)C2C3C=CC(O3)C2C(=O)O)cc1 (stereo not given)	-0.5	11.5	-8.4	58.5*	1.5
CC1(C(=O)OCC(=O)Nc2nnc(-c3ccccc3)o2)CC1(Cl)Cl (stereo not given)	0.0	-4.3	48.8*	-0.6	x
O=C(Nc1cccn(Cc2c(Cl)cccc2Cl)c1=O)c1ccccc1Cl	0.6	39.2	x	89.0*	2.3
NNC(=O)c1nc[nH]c1C(=O)Nc1ccccn1	0.4	3.6	47.8*	-4.6	-0.4
COCC(=O)N1[C@@H](C#N)[C@@H](c2ccc(C3=CCCCC3)cc2)[C@@H]1CO	x	x	14.3	x	x
Cc1ccc(-c2noc(/C=C/c3ccccc3)n2)cc1	3.1	35.3	-9.1	69.4*	-2.2
Cc1ccccc1S(=O)(=O)NCC[C@H]1CC[C@@H](NC(=O)Nc2cccc(Cl)c2)[C@H](CO)O1	x	x	11.0	x	x
O=c1[nH][nH]c2cc(=O)n(-c3cccc(C(F)(F)F)c3)nc12	-0.1	7.9	7.8	52.3*	-3.0
C(=N\Nc1nc2ccccc2s1)/c1ccccn1	-1.0	-86.7*	x	-88.3	85.6*
COc1ccccc1N1CCN(CCCNC(=O)C2CCCN(c3ncnc4c3nc3n4CCCCC3)C2)CC1 (stereo not given)	133.6*	-6.0	8.6	-0.7	-6.1
Clc1ccc2ccc3cccnc3c2n1	1.1	-1.0	15.1	-4.1	0.5
CCOC(=O)c1c(C)[nH]c(C)c1S(=O)(=O)N1CCN(c2ccc(F)cc2)CC1	x	27.6	-1.5	62.9*	-2.2
Cc1occc1C(=O)Nc1cc(C(F)(F)F)ccc1Cl	-0.4	-65.3*	-4.5	-71.2	-2.7
O=Nc1c(O)[nH]c2ccc(F)cc12	2.1	0.7	x	7.1	0.6
COc1cccc(CNC(=O)C[C@H]2C=C[C@@H](NC(C)=O)[C@@H](CO)O2)c1	x	x	2.1	x	x
Cc1cc[n+](C(C)C(=O)c2ccc(Cl)cc2)cc1 (stereo not given)	-0.7	0.9	56.2*	-15.3	-6.5

Assay outcomes: PubChem BioAssay, several laboratories
